Test [1] has as its target human Serotonin, 5-Hydroxytryptamine Receptor 7 (5HT7), HTR7 (gene 3363) (UniProt P34969). The experiment in a line: NVS_GPCR_h5HT7: NovaScreen (NVS) G Protein-Coupled Receptor Assay for human Serotonin, 5-Hydroxytryptamine Receptor 7 (5HT7) (AID 2283255).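 Further: hits reduce specific radioligand binding relative to DMSO.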 In a few lines:
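Radioligand displacement on membranes from CHO cells expressing human 5HT7, 1 h incubation, filter-based scintillation counting. Primary screen used a single 25 uM concentration in duplicate; actives were followed up in concentration series.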

For test [2], the target named is human Adrenergic, Alpha 2c Receptor (Adra2C), ADRA2C (gene 152) (UniProt P18825). Nature of the test: NVS_GPCR_hAdra2C: NovaScreen (NVS) G Protein-Coupled Receptor Assay for human Adrenergic, Alpha 2c Receptor (Adra2C) (AID 2283259). In a few lines: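 Radioligand binding on Sf9-expressed receptor membranes, 1 h after chemical dosing, filter-based scintillation read-out. Loss of binding fitted positively versus DMSO; primary duplicate screen at 25 uM, actives retested in concentration series.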

Test [3] addresses human Dopamine Receptor D4.4 (DRD4.4), DRD4 (gene 1815) (UniProt P21917). The experiment in a line: NVS_GPCR_hDRD4.4: NovaScreen (NVS) G Protein-Coupled Receptor Assay for human Dopamine Receptor D4.4 (DRD4.4) (AID 2283264). In a few lines:
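Radioligand displacement on human DRD4.4 from CHO-derived membranes, 1 hour incubation, bound counts read by filtration and scintillation. Primary screen in duplicate at 25 uM; actives followed up in concentration series.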

Test [4] deals with human Dopamine Receptor D2 (DRD2), DRD2 (gene 1813) (UniProt P14416). Nature of the test: NVS_GPCR_hDRD2s: NovaScreen (NVS) G Protein-Coupled Receptor Assay for human Dopamine Receptor D2 (DRD2) (AID 2283266). A digest of the protocol: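 Radioligand displacement used human DRD2 membranes extracted from CHO cells and was read by filter-based scintillation counting after 1.5 hours. Primary screening was in duplicate at 25 uM. Loss of signal versus DMSO was fitted, with concentration series in follow-up.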

The target of test [5] is Muscarinic acetylcholine receptor M2 (Homo sapiens) (UniProt P08172). Nature of the test: NVS_GPCR_hM2: NovaScreen (NVS) G Protein-Coupled Receptor Assay for human Muscarinic, M2 Receptor (AID 2283273). A digest of the protocol: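 CHO membrane prep, radioligand + test compound, 1 h; filtration, scintillation count. Screen 25 uM duplicate → conc. series for actives. Readout: decrease in binding vs DMSO control.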

The target of test [6] is human Muscarinic, M4 Receptor, CHRM4 (gene 1132) (UniProt P08173). Nature of the test: NVS_GPCR_hM4: NovaScreen (NVS) G Protein-Coupled Receptor Assay for human Muscarinic, M4 Receptor (AID 2283274). A digest of the protocol: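 Cell-free radioligand displacement using CHO-derived human M4 receptor protein, 1 h after dosing; bound radioactivity by filtration and scintillation counting. Primary screen single 25 uM duplicate, actives followed in concentration series.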

Test [7] deals with Muscarinic acetylcholine receptor M5 (Homo sapiens) (UniProt P08912). Nature of the test: NVS_GPCR_hM5: NovaScreen (NVS) G Protein-Coupled Receptor Assay for human Muscarinic, M5 Receptor (AID 2283275). In a few lines: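 Radioligand displacement on CHO-derived membrane preparations, 1 h, filter-based scintillation counting. Single-concentration duplicate screen at 25 uM; hits (e.g. 30% inhibition) retested in singleton concentration-response up to 50 uM. Loss of binding fitted versus DMSO.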

Test [8] deals with Neuropeptide Y receptor type 2 (Homo sapiens) (UniProt P49146). Nature of the test: NVS_GPCR_hNPY2: NovaScreen (NVS) G Protein-Coupled Receptor Assay for human Neuropeptide Receptor Y2 (NPY2) (AID 2283277). In a few lines: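 Radioligand binding on membranes extracted from SK-N-MC cells, cell-free, read 1 h after dosing by filter-based scintillation counting. Loss of signal vs DMSO. Primary screen in duplicate at 25 uM; actives followed up in concentration-response up to 50 uM.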

The target in test [9] is human Neurokinin, NK2 Receptor, TACR2 (gene 6865) (UniProt P21452). The experiment in a line: NVS_GPCR_hNK2: NovaScreen (NVS) G Protein-Coupled Receptor Assay for human Neurokinin, NK2 Receptor (AID 2283278).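 Further: actives reduce bound radioligand signal relative to DMSO baseline.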 A digest of the protocol: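 Test chemicals displace a radioligand from receptor prepared from CHO cells in a cell-free format, read after 4 hours by scintillation counting on filters. Screening starts at 25 uM in duplicate, and active chemicals then go to concentration series.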

Test [10] concerns the target human Opioid Receptor Delta 1 (Opiate D1), OPRD1 (gene 4985) (UniProt P41143). Nature of the test: NVS_GPCR_hOpiate_D1: NovaScreen (NVS) G Protein-Coupled Receptor Assay for human Opioid Receptor Delta 1 (Opiate D1) (AID 2283280). In a few lines: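 Radioligand displacement on membranes from CHO cells expressing the receptor, read by filter scintillation counting 1 h after dosing. Duplicate single-point screen at 25 uM, then concentration series for actives; loss of signal versus DMSO.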

The target in test [11] is human Orphanin, Opioid Related Nociceptin Receptor 1 (ORL1), OPRL1 (gene 4987) (UniProt P41146). The experiment in a line: NVS_GPCR_hORL1: NovaScreen (NVS) G Protein-Coupled Receptor Assay for human Orphanin, Opioid Related Nociceptin Receptor 1 (ORL1) (AID 2283283). In a few lines:
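Filter-based radioligand displacement with receptor extracted from HEK293 cells, read 1 hour after dosing by scintillation counting. Duplicate single-point screen at 25 uM; qualifying chemicals then run in concentration-response to 50 uM, analysed relative to DMSO.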

Test [12] has as its target human Adenosine A1 Receptor (AdoRA1), ADORA1 (gene 134) (UniProt P30542). Nature of the test: NVS_GPCR_hAdoRA1: NovaScreen (NVS) G Protein-Coupled Receptor Assay for human Adenosine A1 Receptor (AdoRA1) (AID 2283254). A digest of the protocol:
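Each chemical is first tested twice at 25 uM, actives later in dilution series, against a radioligand bound to human cortex membranes; after 1 h, filter-retained counts are compared with DMSO controls, lower signal indicating displacement.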

Test [13] concerns the target D(1A) dopamine receptor (Homo sapiens) (UniProt P21728). The experiment in a line: NVS_GPCR_hDRD1: NovaScreen (NVS) G Protein-Coupled Receptor Assay for human Dopamine Receptor D1 (DRD1) (AID 2283269). In a few lines: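 Extracted HEK293 DRD1 is incubated 1 h with compound and a tritiated or iodinated radioligand, then filtered and counted. Screening runs 25 uM in duplicate with on-plate positive and negative controls.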

In test [14] the target is human Thromboxane A2 Receptor (TXA2), TBXA2R (gene 6915) (UniProt P21731). The experiment in a line: NVS_GPCR_hTXA2: NovaScreen (NVS) G Protein-Coupled Receptor Assay for human Thromboxane A2 Receptor (TXA2) (AID 2283282).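 Further: actives reduce bound radioligand signal relative to DMSO baseline.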 A digest of the protocol: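 Human platelet-derived receptor preparation incubated with test chemical and radiolabelled ligand for 1 hour, cell-free. Bound label was separated by filtration and counted; displacement relative to DMSO controls gave activity, screened at 25 uM, then titrated.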

Test [15] addresses human Adenosine A2a Receptor (AdoRA2a), ADORA2A (gene 135) (UniProt P29274). The experiment in a line: NVS_GPCR_hAdoRA2a: NovaScreen (NVS) G Protein-Coupled Receptor Assay for human Adenosine A2a Receptor (AdoRA2a) (AID 2283256). In a few lines:
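Cell-free radioligand binding on membranes from HEK293 expressing the receptor; competitive displacement read 1.5 h after dosing by filter-based scintillation counting. Primary screen in duplicate at 25 uM; actives followed in concentration series, with DMSO as baseline.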

Test [16] deals with human Adrenergic, Alpha 2A Receptor (Adra2A), ADRA2A (gene 150) (UniProt P08913). Nature of the test: NVS_GPCR_hAdra2A: NovaScreen (NVS) G Protein-Coupled Receptor Assay for human Adrenergic, Alpha 2A Receptor (Adra2A) (AID 2283257). In a few lines: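 Radioligand filter-binding was run on HT29-derived membranes, cell-free, read by scintillation counting 1 h after dosing. Primary screening was in duplicate at 25 uM, with concentration series in follow-up. Loss of signal versus DMSO indicates displacement.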

The target of test [17] is human Adrenergic, Beta 1 Receptor (Adrb1), ADRB1 (gene 153) (UniProt P08588). Nature of the test: NVS_GPCR_hAdrb1: NovaScreen (NVS) G Protein-Coupled Receptor Assay for human Adrenergic, Beta 1 Receptor (Adrb1) (AID 2283258). A digest of the protocol:
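Cell-free radioligand displacement on receptor from human neuroepithelioma cells; 2 h after dosing, filter-based scintillation counting. Primary screen in duplicate at 25 uM, actives retested in concentration series; loss of signal vs DMSO baseline.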

In test [18] the target is Beta-2 adrenergic receptor (Homo sapiens) (UniProt P07550). The experiment in a line: NVS_GPCR_hAdrb2: NovaScreen (NVS) G Protein-Coupled Receptor Assay for human Adrenergic, Beta 2 Receptor (Adrb2) (AID 2283261). A digest of the protocol:
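Filter-based radioligand binding using receptor prepared from CHO cells, 1 h incubation, scintillation counting. Primary screen in duplicate at 25 uM, actives retested in concentration series; loss of binding relative to DMSO.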

Test [19] deals with human Leukotriene B4 Receptor 1 (LTB4-BLT1), LTB4R (gene 1241) (UniProt Q15722). Nature of the test: NVS_GPCR_hLTB4_BLT1: NovaScreen (NVS) G Protein-Coupled Receptor Assay for human Leukotriene B4 Receptor 1 (LTB4-BLT1) (AID 2283271). In a few lines: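 Radioligand displacement binding on receptor extracted from human neutrophils, cell-free, 1 h after dosing; filter-based scintillation counting. Primary screen in duplicate at 25 uM, actives retested in concentration-response up to 50 uM; loss of signal versus DMSO.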

The target of test [20] is human Neuropeptide Receptor Y1 (NPY1), NPY1R (gene 4886) (UniProt P25929). The experiment in a line: NVS_GPCR_hNPY1: NovaScreen (NVS) G Protein-Coupled Receptor Assay for human Neuropeptide Receptor Y1 (NPY1) (AID 2283276). In a few lines: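 Cell-free radioligand binding using receptor extracted from SK-N-MC cells, 1 h incubation, filter-based scintillation counting. Primary screen single concentration 25 uM in duplicate; actives followed in concentration series. Loss of bound signal scored versus DMSO.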

Records with an inconclusive call do not appear. A structure can be active in one record and inactive in another. Activity calls are given as the source filed them. How the source made its calls: active means hit-call score of the fitted dose curve at least 0.9, where 1 is the maximum; inconclusive means response in the unintended direction; inactive means score below 0.9.

For orientation: AC50 means the concentration giving half of the maximal activity seen.

human Thromboxane A2 Receptor (TXA2), TBXA2R (gene 6915), sequence (P21731 whole entry, looked up): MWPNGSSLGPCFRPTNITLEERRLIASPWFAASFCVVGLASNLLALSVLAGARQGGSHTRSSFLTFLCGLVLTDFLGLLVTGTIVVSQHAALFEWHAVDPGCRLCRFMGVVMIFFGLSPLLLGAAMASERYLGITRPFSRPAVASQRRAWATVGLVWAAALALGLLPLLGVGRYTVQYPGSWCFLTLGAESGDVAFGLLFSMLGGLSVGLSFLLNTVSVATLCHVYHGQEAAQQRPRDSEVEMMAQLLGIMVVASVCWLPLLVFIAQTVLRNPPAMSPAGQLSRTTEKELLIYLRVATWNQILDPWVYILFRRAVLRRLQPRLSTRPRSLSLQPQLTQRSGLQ
D(1A) dopamine receptor (Homo sapiens), sequence (P21728 whole entry, looked up): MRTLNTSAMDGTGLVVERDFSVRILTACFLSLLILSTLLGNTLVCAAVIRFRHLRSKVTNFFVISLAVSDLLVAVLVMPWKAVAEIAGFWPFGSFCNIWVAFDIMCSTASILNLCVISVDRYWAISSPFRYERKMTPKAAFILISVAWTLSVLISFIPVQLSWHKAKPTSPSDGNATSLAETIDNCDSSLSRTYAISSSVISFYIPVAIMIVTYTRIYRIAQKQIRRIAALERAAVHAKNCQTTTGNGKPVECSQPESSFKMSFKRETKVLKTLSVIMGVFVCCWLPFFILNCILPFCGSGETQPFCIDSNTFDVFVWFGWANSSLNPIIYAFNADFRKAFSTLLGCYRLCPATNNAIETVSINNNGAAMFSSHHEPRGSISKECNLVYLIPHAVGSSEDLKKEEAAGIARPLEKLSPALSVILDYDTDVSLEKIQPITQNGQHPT
Muscarinic acetylcholine receptor M2 (Homo sapiens), sequence (P08172 whole entry, looked up): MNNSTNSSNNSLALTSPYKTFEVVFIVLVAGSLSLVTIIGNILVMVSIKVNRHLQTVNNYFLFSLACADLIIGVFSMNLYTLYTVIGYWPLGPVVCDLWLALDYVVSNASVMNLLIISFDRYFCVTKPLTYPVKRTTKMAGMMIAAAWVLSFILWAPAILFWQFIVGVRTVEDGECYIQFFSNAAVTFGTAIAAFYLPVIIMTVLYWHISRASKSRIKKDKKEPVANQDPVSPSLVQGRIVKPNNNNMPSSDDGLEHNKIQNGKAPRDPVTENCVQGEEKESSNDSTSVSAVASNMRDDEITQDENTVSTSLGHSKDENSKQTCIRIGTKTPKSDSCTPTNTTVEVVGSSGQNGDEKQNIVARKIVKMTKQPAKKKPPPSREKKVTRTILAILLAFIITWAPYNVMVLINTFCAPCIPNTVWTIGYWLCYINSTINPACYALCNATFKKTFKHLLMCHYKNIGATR
human Adenosine A2a Receptor (AdoRA2a), ADORA2A (gene 135), sequence (P29274 whole entry, looked up): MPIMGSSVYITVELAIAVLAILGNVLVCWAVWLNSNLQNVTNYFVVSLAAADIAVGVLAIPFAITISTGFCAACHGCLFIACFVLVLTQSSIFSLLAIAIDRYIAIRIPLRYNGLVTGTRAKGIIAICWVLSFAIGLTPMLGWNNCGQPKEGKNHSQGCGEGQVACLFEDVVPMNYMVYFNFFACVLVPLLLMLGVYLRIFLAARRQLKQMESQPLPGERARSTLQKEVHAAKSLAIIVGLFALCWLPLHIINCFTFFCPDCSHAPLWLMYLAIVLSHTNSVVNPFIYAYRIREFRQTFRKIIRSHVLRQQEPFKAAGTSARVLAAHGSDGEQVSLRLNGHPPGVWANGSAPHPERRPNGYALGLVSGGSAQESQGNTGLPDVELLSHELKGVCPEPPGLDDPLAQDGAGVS
human Neurokinin, NK2 Receptor, TACR2 (gene 6865), sequence (P21452 whole entry, looked up): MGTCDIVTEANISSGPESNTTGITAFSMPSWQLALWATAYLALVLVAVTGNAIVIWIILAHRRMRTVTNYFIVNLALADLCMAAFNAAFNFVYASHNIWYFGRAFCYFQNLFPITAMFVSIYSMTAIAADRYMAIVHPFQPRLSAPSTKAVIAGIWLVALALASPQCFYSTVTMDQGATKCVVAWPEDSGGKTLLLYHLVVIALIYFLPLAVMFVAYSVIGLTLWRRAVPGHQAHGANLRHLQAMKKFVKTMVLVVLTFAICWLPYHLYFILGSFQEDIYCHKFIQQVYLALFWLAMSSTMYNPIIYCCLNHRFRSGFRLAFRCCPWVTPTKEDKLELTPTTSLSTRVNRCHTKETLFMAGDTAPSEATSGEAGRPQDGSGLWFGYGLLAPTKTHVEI
human Opioid Receptor Delta 1 (Opiate D1), OPRD1 (gene 4985), sequence (P41143 whole entry, looked up): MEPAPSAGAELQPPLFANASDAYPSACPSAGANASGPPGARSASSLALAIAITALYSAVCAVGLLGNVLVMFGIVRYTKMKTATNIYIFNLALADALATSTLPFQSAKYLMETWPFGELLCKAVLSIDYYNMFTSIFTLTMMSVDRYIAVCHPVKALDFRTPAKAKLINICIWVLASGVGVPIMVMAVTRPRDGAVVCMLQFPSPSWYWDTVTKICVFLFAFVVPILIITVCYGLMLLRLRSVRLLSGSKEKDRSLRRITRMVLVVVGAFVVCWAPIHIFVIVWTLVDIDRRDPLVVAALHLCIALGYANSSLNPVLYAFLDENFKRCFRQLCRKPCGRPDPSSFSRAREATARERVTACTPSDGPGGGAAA
human Muscarinic, M4 Receptor, CHRM4 (gene 1132), sequence (P08173 whole entry, looked up): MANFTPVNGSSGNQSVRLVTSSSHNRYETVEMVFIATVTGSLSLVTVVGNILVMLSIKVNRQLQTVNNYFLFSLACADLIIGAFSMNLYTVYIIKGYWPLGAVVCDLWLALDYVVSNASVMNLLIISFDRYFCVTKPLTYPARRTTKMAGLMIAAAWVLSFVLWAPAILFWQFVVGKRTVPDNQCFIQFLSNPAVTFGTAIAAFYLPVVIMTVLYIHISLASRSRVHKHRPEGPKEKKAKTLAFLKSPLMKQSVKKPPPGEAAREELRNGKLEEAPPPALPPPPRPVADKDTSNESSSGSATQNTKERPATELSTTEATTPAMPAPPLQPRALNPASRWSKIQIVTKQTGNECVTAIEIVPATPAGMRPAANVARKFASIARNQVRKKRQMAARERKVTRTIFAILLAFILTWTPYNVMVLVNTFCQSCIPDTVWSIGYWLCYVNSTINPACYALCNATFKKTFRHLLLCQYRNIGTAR
human Dopamine Receptor D2 (DRD2), DRD2 (gene 1813), sequence (P14416 whole entry, looked up): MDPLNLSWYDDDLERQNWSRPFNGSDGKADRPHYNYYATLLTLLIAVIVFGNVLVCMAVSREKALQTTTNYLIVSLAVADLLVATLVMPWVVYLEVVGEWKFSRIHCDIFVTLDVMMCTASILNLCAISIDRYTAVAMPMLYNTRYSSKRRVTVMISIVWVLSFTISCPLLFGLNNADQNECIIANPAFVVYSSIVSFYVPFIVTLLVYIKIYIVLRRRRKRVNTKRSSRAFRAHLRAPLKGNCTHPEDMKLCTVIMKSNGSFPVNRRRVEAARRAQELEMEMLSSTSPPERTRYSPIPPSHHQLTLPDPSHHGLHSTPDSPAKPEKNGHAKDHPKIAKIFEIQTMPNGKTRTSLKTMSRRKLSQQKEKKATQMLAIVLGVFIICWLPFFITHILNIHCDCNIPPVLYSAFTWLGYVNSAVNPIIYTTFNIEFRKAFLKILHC
human Adrenergic, Alpha 2c Receptor (Adra2C), ADRA2C (gene 152), sequence (P18825 whole entry, looked up): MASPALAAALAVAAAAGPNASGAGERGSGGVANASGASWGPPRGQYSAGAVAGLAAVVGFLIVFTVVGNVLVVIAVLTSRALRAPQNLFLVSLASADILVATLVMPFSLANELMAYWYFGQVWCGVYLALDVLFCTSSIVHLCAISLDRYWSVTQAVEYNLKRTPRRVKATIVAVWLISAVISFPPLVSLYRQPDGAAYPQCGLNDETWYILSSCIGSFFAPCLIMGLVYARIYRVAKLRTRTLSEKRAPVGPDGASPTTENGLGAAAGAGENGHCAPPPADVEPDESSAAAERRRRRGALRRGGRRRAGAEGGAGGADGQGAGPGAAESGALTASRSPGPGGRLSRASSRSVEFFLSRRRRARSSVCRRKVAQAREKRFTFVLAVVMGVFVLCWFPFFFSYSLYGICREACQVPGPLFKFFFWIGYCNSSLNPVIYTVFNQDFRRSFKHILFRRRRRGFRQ
human Serotonin, 5-Hydroxytryptamine Receptor 7 (5HT7), HTR7 (gene 3363), sequence (P34969 whole entry, looked up): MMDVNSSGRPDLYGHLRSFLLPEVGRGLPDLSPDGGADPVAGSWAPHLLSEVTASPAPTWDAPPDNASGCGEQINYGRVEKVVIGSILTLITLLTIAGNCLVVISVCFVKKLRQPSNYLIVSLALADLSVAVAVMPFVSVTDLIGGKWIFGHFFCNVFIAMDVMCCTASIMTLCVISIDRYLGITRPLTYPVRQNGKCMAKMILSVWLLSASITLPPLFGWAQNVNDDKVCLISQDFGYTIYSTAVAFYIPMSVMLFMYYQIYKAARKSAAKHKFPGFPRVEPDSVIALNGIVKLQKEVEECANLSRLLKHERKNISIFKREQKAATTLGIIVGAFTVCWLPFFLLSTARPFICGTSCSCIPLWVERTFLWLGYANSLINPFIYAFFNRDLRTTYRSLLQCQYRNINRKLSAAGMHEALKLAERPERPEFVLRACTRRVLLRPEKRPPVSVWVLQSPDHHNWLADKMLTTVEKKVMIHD
human Orphanin, Opioid Related Nociceptin Receptor 1 (ORL1), OPRL1 (gene 4987), sequence (P41146 whole entry, looked up): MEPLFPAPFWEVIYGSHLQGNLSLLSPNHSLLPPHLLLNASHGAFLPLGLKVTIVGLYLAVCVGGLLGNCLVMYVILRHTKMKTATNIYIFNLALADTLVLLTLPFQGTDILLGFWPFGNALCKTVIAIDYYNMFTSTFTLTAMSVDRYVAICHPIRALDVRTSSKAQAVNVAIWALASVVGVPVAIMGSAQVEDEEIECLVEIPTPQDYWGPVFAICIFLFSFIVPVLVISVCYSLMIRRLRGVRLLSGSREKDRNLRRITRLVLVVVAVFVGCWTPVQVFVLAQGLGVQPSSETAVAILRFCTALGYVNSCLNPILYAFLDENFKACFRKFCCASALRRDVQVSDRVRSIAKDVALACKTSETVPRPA

Consider `CC/C(=C(\c1ccccc1)c1ccc(OCCN(C)C)cc1)c1ccccc1`, for which the AC50 in test [1] was 4.89 µM (active); in [2], 9.54 µM (active); in test [5] it was 19.3 µM (active); in test [6], 10.1 µM (active); in [7], 7.13 µM (active); in [8], 11.9 µM (active). The values for the AC50 in [9] and in test [11] were 6.84 µM (active) and 9.83 µM (active), respectively. Also, the compound was classed as inactive in test [3], in test [4], in test [9] and in [10].
On to `COc1ccc(C(C)=O)cc1`, for which the compound was called inactive in test [12].
Take `c1ccc2c(c1)-c1ccc3ccc4cccc5cc-2c1c3c45`: in test [13], the outcome was inactive.
As to `O=S1(=O)CC(Cl)(Cl)C(Cl)(Cl)C1`, the half-maximal activity concentration (AC50) in test [13] was 20.1 µM (active). Also, the compound was classed as inactive in test [9] and in test [14].
Take `Cc1cccc(O)c1`: in test [14], the result was inactive.
On the same count and under the same terms, the same measure for `Cc1cc(O)c(C)c(C)c1O`: “inactive”.
In the case of `O=C(c1ccc(OCCN2CCCCC2)cc1)c1c(-c2ccc(O)cc2)sc2cc(O)ccc12`, the outcome in test [12] and in [19] was inactive. Moreover, the AC50 is 2.27 µM (active) in test [1]; 6.13 µM (active) in test [15]; 9.52 µM (active) in test [16]; 10.5 µM (active) in [17]; 2.78 µM (active) in test [2]; 11.8 µM (active) in test [18]. Moreover, the AC50 is 1.07 µM (active) in test [4]; 0.948 µM (active) in test [13]; 2.92 µM (active) in test [5]; 4.93 µM (active) in test [6]; 3.7 µM (active) in test [7]; 7.83 µM (active) in [20]. Besides, the AC50 is 3.58 µM (active) in test [9], 5.28 µM (active) in test [10] and 0.982 µM (active) in test [11].
For `CCCCOCCOCCO`, the outcome in test [9] was inactive.
As to `COc1ccccc1NC(=O)CC(C)=O`, the result in test [14] was inactive.
On to `C=C1CC[C@H]2O[C@]2(C)CC[C@@H]2[C@@H]1CC2(C)C`, for which the compound was classed as inactive in [13].
`CC(=O)c1cccnc1`: the compound was called inactive in test [5].
As to `Cc1cc(N)n(-c2ccccc2)n1`, in test [5], the AC50 was 13.9 µM (active).
Turning to `O=C1OC2(c3ccc(O)cc3Oc3cc(O)ccc32)c2ccccc21`, in test [9], the call was inactive.
On to `O=C1OCc2ccccc21`, for which the call in [15] was inactive.
In the case of `CC(=O)OCC=C(C)CCC=C(C)CCC=C(C)C`, in test [13], the outcome was inactive.
In the case of `C#C[C@]1(O)CC[C@H]2[C@@H]3CCc4cc(O)ccc4[C@H]3CC[C@@]21C`, in test [15], the AC50 is 6.76 µM (active).
Regarding `CC(C)(O)CCc1ccccc1`, in [13], the call was inactive.
With `N#CCCCC(C#N)CCC#N` (stereo unspecified), the compound was classed as inactive in [13].
On the same count and under the same terms, the same measure for `CCC(=O)OC/C=C(\C)CCC=C(C)C`: “inactive”.
With `CCOC(=O)C=Cc1ccccc1`, in test [5], the half-maximal activity concentration (AC50) is 38.6 µM (active).
On to `CC(C)(C)c1cc(CCC(=O)OCCSCCOC(=O)CCc2cc(C(C)(C)C)c(O)c(C(C)(C)C)c2)cc(C(C)(C)C)c1O`, for which the compound was classed as inactive in test [14].
Same read-out and setting: the same measure for `CC/C=C\C#N`: “inactive”.

The values above are taken from PubChem BioAssay (EPA / NIEHS).
